KKLEB cytotox = counter-screen for CF NF-kB inhibitors: cytotoxicity. KKLEB CF airway cells viability, ATPlite luminescence, overnight; stronger effect = lower value; cells stimulated with P. aeruginosa culture filtrate. activity change (cytotoxicity), % at 5 µM. 360,000 tested, 0.36% active. AID 602141;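 active means corrected activity change at or below -50% at 5 µM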
CF NFkB inh = blocks PAF-induced NF-kB reporter in cystic fibrosis cells. KKLEB NF-kB-GFP reporter, GFP fluorescence overnight. inhibition, % at 5 µM. 360,000 tested, 0.86% active. AID 588850;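 active means at least 50% inhibition at 5 µM, scaled per plate between neutral and stimulator controls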;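 further: PAF is a Pseudomonas aeruginosa culture filtrate used as stimulus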
MITF TRPM1 inh = MITF TRPM1 promoter inhibition in SK-MEL-5 cells | SK-MEL-5 TRPM1 promoter luciferase, 24 h | 330,000 tested, 0.83% active | inhibition, % at 12.5 µM;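 active means mean inhibition across replicates of 60% or more, whatever share of single replicates reaches that level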
HIF-2a block = HIF-2a inhibition. 360,000 tested, 0.72% active. 786-0 RCC cells HIF-2a reporter, luciferase luminescence, overnight. inhibition, % at 18.8 µM. AID 624352;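 active means inhibition of the luminescence signal of 40% or more relative to plate controls, in a single-dose primary screen at 18.75 µM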
Peg3 prom inh = inhibitors of Peg3 promoter. AID 588405. 360,000 tested, 1.7% active. inhibition, % at 20 µM. HeLa PEG-Prom luciferase reporter, luminescence, overnight;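 active means inhibition of at least 50% at 20 µM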
CHOP inhibitor = inhibitors of CHOP induction in ER stress response. AID 2732. 220,000 tested, 3.8% active. CHO-K1 CHOP-promoter luciferase, tunicamycin-induced, 15-18 h. inhibition, % at 10 µM;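 active means compounds that reduced the stress-induced luciferase reporter signal by more than about 70% of percent inhibition, limit read from the data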
Large screens that a line does not name were inactive. Hits are enriched below; roughly 4.3% of the tested compounds scored in any of these assays.

CCOC(=O)[C@]12CCC=C1N(Cc1ccccc1)C(=O)[C@H](CC(=O)NCC13CC4CC(CC(C4)C1)C3)C2	none (no result: KKLEB cytotox, CF NFkB inh, MITF TRPM1 inh, Peg3 prom inh, CHOP inhibitor)
O=C(Nc1ccncc1NC(=O)c1cccc([N+](=O)[O-])c1)c1cccc([N+](=O)[O-])c1	Peg3 prom inh 58
O=[N+]([O-])c1ccc(NCCCNS(=O)(=O)c2ccccc2)c(Cl)c1	none
CC/C(=N\NC(=O)c1ccncc1)C12CC3CC(CC(C3)C1)C2	none
Oc1ccc(F)c2cccnc12	CHOP inhibitor 72
Oc1ccc(CNc2ccccc2F)c2cccnc12	MITF TRPM1 inh 65
CCOC(=O)c1c(C)[nH]c(C)c1C(=O)CSc1nc2ccccc2c(=O)n1-c1ccc(Cl)cc1	none
COc1ccc2c(-c3ccccc3)cc(SCC(=O)NC(N)=O)nc2c1	CHOP inhibitor 77
N#Cc1nc(Cc2cccc3ccccc23)oc1NCc1ccc(F)cc1	CHOP inhibitor 71
O=C(c1ccc(S(=O)(=O)N2CCc3ccccc3C2)cc1)N1CCCCC1	none
Clc1ccc(-n2nnnc2Sc2ncnc3sccc23)cc1	CF NFkB inh 82.8, MITF TRPM1 inh 65.9, HIF-2a block 93.3, Peg3 prom inh 108.0 (no result: CHOP inhibitor)
Cc1nnc(NCC=Cc2ccccc2)s1	none (no result: MITF TRPM1 inh, CHOP inhibitor)
CCOC(=O)Cn1c(S(=O)(=O)Cc2ccccc2Cl)nc(-c2ccccc2)c1-c1ccccc1	CHOP inhibitor 70
Cc1ccc(SCC2(O)CCN(S(=O)(=O)c3ccc(Cl)cc3)CC2)cc1	CHOP inhibitor 81
O=C(COC(=O)[C@H](Cc1c[nH]c2ccccc12)NC(=O)c1ccc(Cl)cc1)Nc1ccc2c(c1)OCO2	CHOP inhibitor 81.5
CCC(=O)Nc1ccc(NC(=S)NC(=O)/C=C/c2ccccc2)cc1	CHOP inhibitor 91.7
CCOc1nc(C)cc(C)c1S(=O)(=O)c1cccc(C)c1	none (no result: KKLEB cytotox, CF NFkB inh, MITF TRPM1 inh, HIF-2a block, Peg3 prom inh)
Cc1ccccc1/C=c1\s/c(=C\C(=O)C(C)(C)C)[nH]c1=O	CHOP inhibitor 82
Cc1ccc(C)c(N2CCN(CC3CC=CCC3)CC2)c1 (stereo unspecified)	CHOP inhibitor 71.8
O=C(NC1CCCC1)C(c1ccc(F)cc1)N(Cc1ccc(F)cc1)C(=O)CCl (stereo unspecified)	CHOP inhibitor 91.9
COCCCNC(=O)C(=O)NCC(c1ccco1)N1CCN(c2ccc(OC)cc2)CC1 (stereo unspecified)	none (no result: CHOP inhibitor)
COc1ccccc1NS(=O)(=O)c1cc(NC(=O)CNC(=O)c2ccc(C)s2)ccc1Cl	none
COc1nc(-c2ccncc2)nc2ccccc12	none
CCCC(=O)Nc1nnc([C@H]2C[C@H](O)[C@@H](CO)O2)s1	none (no result: MITF TRPM1 inh, CHOP inhibitor)
CCC1CCCCN1c1cc(C)nc2cc(-c3cccc(C)c3)nn12 (stereo unspecified)	CHOP inhibitor 87.1
O=C(Nc1ccc(N2CCCCC2)cc1)c1ccc([N+](=O)[O-])o1	CF NFkB inh 96, Peg3 prom inh 106 (no result: CHOP inhibitor)
Cc1cc2ccccn2c1C(=O)c1ccc([N+](=O)[O-])o1	Peg3 prom inh 98.9
COc1cc(CC(=O)OCC(=O)N2CCCCC2)cc(OC)c1OC	none (no result: CHOP inhibitor)
Cc1cc(C(=O)OCC(=O)N2CCc3ccccc32)c(C)o1	CHOP inhibitor 81.5
CCc1ccc(CSc2nccn2-c2ccccc2)cc1	CHOP inhibitor 71.6
Cc1ccc(C(=O)Sc2cccccc2=O)cc1	MITF TRPM1 inh 83, Peg3 prom inh 103 (no result: CHOP inhibitor)
C1=C(c2ccccc2)N2CCN=C2S1	CHOP inhibitor 86
Cc1nn(-c2ccccc2Cl)c2sc(C(=O)Nc3nnc(C4CC4)s3)cc12	none
COc1ccc(/C=C2\SC(=Nc3ccccc3OC)NC2=O)cc1	CF NFkB inh 56 (no result: CHOP inhibitor)
CC1(C(=O)NS(=O)(=O)c2ccc(F)cc2F)CCN1C(=O)CC1CCCCC1 (stereo unspecified)	none (no result: MITF TRPM1 inh, CHOP inhibitor)
Cc1cccc(C(=O)Nc2cc(S(=O)(=O)N3CCOCC3)ccc2N2CCCC2)c1	none (no result: CHOP inhibitor)
CCOC(=O)C1(C)CCCN(C(=O)c2cccs2)C1 (stereo unspecified)	none (no result: MITF TRPM1 inh, CHOP inhibitor)
Cc1ccc(N=c2c([N+](=O)[O-])nn(-c3ccc4c(c3)OCCO4)n2O)c(Cl)c1	none (no result: KKLEB cytotox, CF NFkB inh, MITF TRPM1 inh, HIF-2a block, Peg3 prom inh)
O=C(O)c1ccc(/C=N\Nc2ccc(S(=O)(=O)N3CCOCC3)cc2[N+](=O)[O-])cc1	none
COc1ccc(C(C)(O)c2nc(-c3cccc(F)c3)cs2)cc1 (stereo unspecified)	none (no result: MITF TRPM1 inh, CHOP inhibitor)
O=C(COc1ccccc1)Nc1cccc(-c2nc3cc4ccccc4cc3[nH]2)c1	CHOP inhibitor 71
CC1CCCCN1C(=O)CN1CCN(S(=O)(=O)c2ccc(Br)cc2Cl)CC1 (stereo unspecified)	none (no result: CHOP inhibitor)
Cc1ccc(-c2cc(C(=O)N/N=C/c3c(C)nn(-c4ccccc4)c3C)n[nH]2)s1	CF NFkB inh 57
COc1cc(NC(=O)C2(C)CCCN(C(C)C)C2)cc(OC)c1OC (stereo unspecified)	none (no result: MITF TRPM1 inh, CHOP inhibitor)
FC(F)Sc1ccc(NC(=S)NC2CCCCC2)cc1	CHOP inhibitor 94.9
COc1ccc(CN2CCN(CC(O)Cn3c4ccccc4c4ccccc43)CC2)cc1 (stereo unspecified)	none
O=C(COc1cccc(C(F)(F)F)c1)NNC(=O)Cn1c(=O)cnc2ccccc21	none (no result: CHOP inhibitor)
O=C(c1cc2sccc2n1Cc1ccccc1)N1CCN(c2nc3ccccc3s2)CC1	CHOP inhibitor 71
CC(/C=C/c1ccc(N(C)C)cc1)=N\N=C1\NC(=O)CC(C(=O)Nc2ccccc2)S1 (stereo unspecified)	none
COc1ccc(Cn2cc3c(-c4ccc(F)cc4)nnc-3c3cc(OC)c(OC)cc32)cc1	MITF TRPM1 inh 83, Peg3 prom inh 101
O=C(c1ccc2c(c1)OCCO2)C1CCN(S(=O)(=O)c2ccc(F)cc2)CC1	Peg3 prom inh 55
CC(C)CCNC(=O)C(c1ccncc1)N(Cc1cccs1)C(=O)Cn1nnc(-c2ccc(F)cc2)n1 (stereo unspecified)	MITF TRPM1 inh 76.1
CC(=O)Nc1ccc(-c2nnc(SCC(=O)n3c4c(c5ccccc53)CCCC4)n2C)cc1	CHOP inhibitor 78
COc1oc(C(=O)NC2CCCCC2)c(-c2ccc(Cl)cc2)c1S(=O)(=O)c1ccccc1	none (no result: CHOP inhibitor)
CCOc1cccc(-c2nc(C(N)=O)c3[nH]c(=O)n(-c4cccc(Cl)c4)c3n2)c1O	CHOP inhibitor 95
CCOC(=O)C1=C(O)C(=O)NC(c2ccccc2)=C(OCC)C1	CHOP inhibitor 95
O=C1c2ccccc2C(c2nnnn2Cc2ccccc2)N1Cc1ccc2c(c1)OCO2 (stereo unspecified)	none (no result: KKLEB cytotox, CF NFkB inh, MITF TRPM1 inh, Peg3 prom inh, CHOP inhibitor)
CCN(CC)S(=O)(=O)c1ccc(N2CCOCC2)c(NC(=O)c2cc3ccccc3o2)c1	none (no result: MITF TRPM1 inh, CHOP inhibitor)
CN(C)c1ccc(C=c2c3ccccc3n3c2c2ccccc2[n+]3C)cc1	Peg3 prom inh 71 (no result: CHOP inhibitor)
O=C(NCc1ccccc1)C(c1ccc(Cl)cc1)N(C(=O)c1csnn1)C1CC1 (stereo unspecified)	none (no result: CHOP inhibitor)

Source: PubChem BioAssay
